According to PubChem BioAssay (NCI):
This is part of a sample that, as a whole, favours compounds with a hit. Of some 79,000 tested, about 15% had one in any assay. Values without a mark were called inactive. Calls of active or inactive are those of the source. Cut-off read from the data, not from the text of the source: active = growth inhibition above about 70%; inactive = the rest.

Test: NCI Yeast Anticancer Drug Screen. Data for the mlh1 rad18 strain (AID 175)
Conditions: S. cerevisiae mlh1 rad18 strain growth inhibition; at 50.0 µM; active compounds read high
Procedure, shortened: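 Yeast w/ defined DNA-repair lesions; compound exposure; growth vs vehicle controls → % inhibition.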

SMILES	growth inhibition
Cc1cc(NCCCCCCCNc2cc(C)nc3cc(N)ccc23)c2ccc(N)cc2n1	91.5% (active)
C[C@]12CC[C@H]3[C@@H](CCC4=CC(=O)CC[C@@]43C)[C@@H]1CC[C@@H]2C(=O)C=O	56.2%
COc1cc2c[n+](C)c3c4cc(OC)c(OCc5ccccc5)cc4c(OCc4ccccc4)cc3c2cc1OC	65.8%
Nc1ncnc2c1c(-c1ccc(Cl)cc1)cn2-c1ccccc1	26.7%
Cc1c[nH]c2nc(C)n(-c3ccccc3)c(=N)c12	8.65%
COc1ccc(Cc2ccc3c(C)cc(Cl)nc3c2)cc1	86.3% (active)
COC(=O)c1ccc(NCc2c(O)ccc(O)c2Br)cc1Cl	91.7% (active)
CC1=CC(=O)c2c(O)c3c(c(O)c2C1=O)C1C(O)C(C3=O)C23C(=O)c4c(O)c(C)cc(O)c4C(O)=C2C(=O)CC(O)C13 (centres undefined)	91.8% (active)
CC(C)(O)[C@H](CCO)O[Si](c1ccccc1)(c1ccccc1)C(C)(C)C	98.6% (active)
COC(=O)/C(C#N)=C(/SC)N(C)C	-10.3%
N#CC(C(=O)CCCC(=O)Nc1ccc(Cl)cc1)c1ccccc1Cl (centres undefined)	96.7% (active)
FC(F)(F)c1cccc(Nc2ccc3cnc4ccccc4c3c2)c1	93.3% (active)
CN1C(/C=C/c2ccc(O)c3ncccc23)CCC2CCCC(O)C21 (centres undefined)	95.4% (active)
N#CC1(C#N)C(C#N)(C#N)C12CCCC2	67.3%
O=C1C(Cl)=C(Cl)C(=O)C2=C1CC(Cl)C(Cl)C2 (centres undefined)	99.2% (active)
N#CC(/C=C/c1ccccc1)(NO)Nc1cccc(Cl)c1 (centres undefined)	99.5% (active)
O=C(O)c1ccccc1C(c1ccccc1)c1ccccc1	67%
OCC1(c2ccccc2)OC1c1ccccc1 (centres undefined)	68%
COc1ccc(NS(=O)(=O)c2ccc(F)cc2)cc1	98.5% (active)
CCn1c2nc(=O)n(C)c(=O)c-2[n+]([O-])c2cc(C)ccc21	10.8%

SMILES	growth inhibition
O=[N+]([O-])C(=C(Nc1ccccc1)Nc1ccccc1)C(Cl)=C(Cl)Cl	85.7% (active)
CCC/C(=N\NC(=S)N(C)C)c1ccccn1	99.5% (active)
O=C(CSc1cc[o+]cc1)c1cccc([N+](=O)[O-])c1	93.5% (active)
CC12CCC(c3sc(N)c(C#N)c31)C2(C)C (centres undefined)	43.8%
N#CC(C#N)=C(C1CC1)C1CC1	-21.9%
Cc1c(N=Nc2cccc(F)c2)c(-c2ccccc2)nn1C(N)=S	99.2% (active)
CN1COc2c(Cl)cc(Cl)cc2C1	42.5%
O=C1CCCCO1	-4.85%
Nc1cc2c(cc1/C=C(\C(=O)O)c1ccccc1)OCO2	15.2%
Cc1cc2c(cc1C)C(=O)OC2=O	41.5%
C(/Cc1ccc2c(c1)OCO2)=N\NC1=NCCCCN1	-6.5%
CCCCCCCCN(CCCCCCCC)CC(O)c1cc(-c2ccc(OC)cc2)nc2cc(Cl)ccc12 (centres undefined)	89% (active)
Cc1cc(C(=O)CBr)c(CN2C(=O)c3ccccc3C2=O)c(=O)n1C	38%
O=C(O)c1ccccc1-c1c2ccc(=O)c(Br)c-2oc2c(Br)c(O)ccc12	97.8% (active)
O=C(Nc1cccc(NC(=O)c2cc(=O)c3ccccc3o2)n1)c1cc(=O)c2ccccc2o1	67.3%
COC(=O)c1nc(=S)[nH]c(C(=O)OC)c1C(=O)c1ccc([N+](=O)[O-])cc1	91% (active)
COC1/C=C\C=C(/C)C(=O)Nc2cc3nc4cc(Br)ccc4oc-3c(c2=O)CC(C)CC(OC)C(O)C(C)/C=C(\C)C1OC(N)=O (centres undefined)	89.4% (active)
NC(=S)C(=S)N/C=C(/c1ccc(Cl)cc1)S(=O)(=O)Cc1ccc(Cl)cc1	97.3% (active)
O=C(Cc1ccccc1)c1ccccc1C(=O)NNc1ccccc1	-0.75%
